Among the data in PubChem BioAssay (NCI) are growth values, retold here.

SMILES strings stand for the structures. About 83,000 compounds went through this panel and 20% of them were active in at least one assay; those are over-represented in the sample as a whole.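 Activity criterion: percent growth below 10, measured after cells in 96-well plates were exposed to a single compound concentration for 48 hours.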 The source made the active and inactive calls.

The experiment concerns MDA-MB-468 breast. Nature of the experiment: NCI-60 one-dose screen, 48 h (100 = growth as untreated, 0 = no growth, -100 = all killed). As to conditions: 10 µM unless noted.
For `C=C1C(=O)O[C@H]2[C@H]1CC/C(COC(=O)n1ccnc1)=C\CC[C@@]1(C)O[C@@H]21`, the growth was 79.7% (inactive). With `O=C(Nc1ccc(I)cc1F)c1cc(F)ccc1O`, the growth was -3.61% (active). In the case of `NC(=O)c1c(NC(=O)/C=C/c2cccs2)sc2c1CCC(=O)C2` it was 37.2% (inactive).

Take `CCOC(=O)Cc1cnc(N/N=C(\C)c2cc3ccccc3o2)s1`: the growth was 99.8% (inactive). In the case of `Cc1cc(Nc2nc(N3CCOCC3)nc3ccccc23)n[nH]1` it was 55.9% (inactive).

With `O=c1oc2ccc(I)cc2c(=O)n1-c1ccc(Br)cc1F`, the growth was -2.16% (active).

On to `CCCCCCN1C(=O)/C(=c2\sc3n(c2=O)C2C(NN=3)N(CC)C(=O)N2CC)c2ccccc21` (centres undefined), for which the growth is -10.2% (active).

For the compound `COC(=O)c1c(C)c2n(c1C)C(=O)C(c1ccccc1)=C2`, the growth is 39.1% (inactive).

On to `OCCc1ccc(Cl)cc1`, for which the growth is 103% (inactive).

For the compound `Cc1c2cc[nH]c(=O)c2c(C)c2c1[nH]c1ccc(OC(=O)c3ccccc3)cc12`, the growth was 12.6% (inactive). On to `COc1cccc(-c2cc(C(=O)Nc3ccc(/C=C/c4ccc(OC5CCN(C)CC5)cc4)cc3)ccc2OC)c1`, for which the growth was -36.4% (active). In the case of `CCC/C=C/C=C/C(=O)N[C@@H](Cc1cc(F)cc(F)c1)C(=O)N[C@@H]1C(=O)N2CCC[C@H]2C(=O)N2CCCC[C@H]2C(=O)N[C@@H](C)C(=O)N2C[C@H](C)C[C@H]2C(=O)O[C@H]1C` it was -0.457% (active); in that of `COc1cc(C(=O)c2c(-c3ccccc3)oc3ccccc23)cc(OC)c1O`, 0.857% (active). For the compound `CC12O[C@H](C[C@@H](O)[C@H]1O)n1c3ccccc3c3c4c(c5c6ccccc6n2c5c31)C(=O)N(CCCN)C4=O`, the growth was 17.1% (inactive).
